Activity calls are given as the source filed them. The call rests on the fitted dose curve.
Test: qHTS drug screen for cell cycle checkpoint inhibitors in PARPi-resistant BRCA-mutant ovarian cancer cell lines. (AID 1963452)
Details: PEO1/OlaR viability, CellTiter-Glo luminescence, 96 h; for Z-AUC: stronger effect = lower value
In short: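 PEO1, PEO4 and PEO1/OlaR ovarian cancer cells, 600 per well, exposed 96 h at 37C to a dilution series. Viability read by CellTiter-Glo luminescence, normalized to DMSO and empty wells; activity summarized as Z-AUC.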

[1] = measured here: PEO1 parental Z-AUC
Potency means the concentration at half of the fitted maximal effect.

| SMILES | Z-AUC | Z-AUC [1] | Z-AUC (measured here: PEO4 Z-AUC) | Potency |
| --- | --- | --- | --- | --- |
| O=C(NCC1CCCCN1)c1cc(OCC(F)(F)F)ccc1OCC(F)(F)F (stereo not given) | -0.39 (inactive) | -0.839 | -1.07 |  |
| O=c1c(O)c(-c2ccc(O)cc2O)oc2cc(O)cc(O)c12 | 1.32 (inactive) | 1.13 | 1.21 |  |
| CCCOc1ccc2nc(NC(=O)OC)[nH]c2c1 | -0.576 (inactive) | -0.504 | -0.563 |  |
| Cc1cc2c(s1)Nc1ccccc1N=C2N1CCN(C)CC1 | -0.767 (inactive) | -0.886 | -0.45 |  |
| Nc1ncn([C@H]2C[C@H](O)[C@@H](CO)O2)c(=O)n1 | 1.63 (inactive) | -0.11 | -0.207 |  |
| N[C@@H](Cc1cc(I)c(Oc2cc(I)c(O)c(I)c2)c(I)c1)C(=O)O | -1.16 (inactive) | -0.336 | -0.169 |  |
| COCCCOc1ccnc(CS(=O)c2nc3ccccc3[nH]2)c1C (stereo not given) | -0.249 (inactive) | -0.578 | -0.176 |  |
| CC(C)C[C@H](NC(=O)[C@H](Cc1ccccc1)NC(=O)c1cnccn1)B(O)O |  | -3.19 | -2.39 | 9.8 nM (active) |
| Cc1cc(C2CCCCC2)n(O)c(=O)c1 | 0.662 (inactive) | 0.159 | -0.0703 |  |
| C[C@@H](N)C1CCC(C(=O)Nc2ccncc2)CC1 (stereo not given in full) | 0.275 (inactive) | 0.543 | 0.552 |  |
| CN(C)c1ccc2nc3ccc(=[N+](C)C)cc-3sc2c1 | -0.652 (inactive) | -0.738 | -0.606 |  |
| c1cnc2cc3c(cc2n1)C1CNCC3C1 | -0.725 (inactive) | -0.804 | -0.403 |  |
| CC(=O)O[C@H]1C(=O)[C@@]2(C)C([C@H](OC(=O)c3ccccc3)[C@]3(O)C[C@H](OC(=O)[C@H](O)[C@@H](NC(=O)c4ccccc4)c4ccccc4)C(C)=C1C3(C)C)[C@]1(OC(C)=O)CO[C@@H]1C[C@@H]2O (stereo not given in full) |  | -2.74 | -3.15 | 7.8 nM (active) |
| CCc1nc(N)nc(N)c1-c1ccc(Cl)cc1 | -0.192 (inactive) | -0.422 | -0.843 |  |
| O=C(O)c1cn(-c2ccc(F)cc2)c2cc(N3CCNCC3)c(F)cc2c1=O | 0.692 (inactive) | 0.709 | 0.947 |  |
| O=P(O)(O)C(O)(Cn1ccnc1)P(=O)(O)O | 1.02 (inactive) | 1.58 | 2.08 |  |
| O=c1cc(N2CCOCC2)oc2c(-c3ccccc3)cccc12 | 0.98 (inactive) | 0.743 | 0.809 |  |
| CCCCC(CC)COC(=O)C(C#N)=C(c1ccccc1)c1ccccc1 (stereo not given) | 0.188 (inactive) | -0.152 | 0.0622 |  |

| SMILES | Z-AUC | Z-AUC [1] | Z-AUC (measured here: PEO4 Z-AUC) | Potency |
| --- | --- | --- | --- | --- |
| O=C1c2ccccc2-c2n[nH]c3cccc1c23 | 0.0207 (inactive) | -0.118 | 0.208 |  |
| CC(=O)NC[C@H]1CN(c2ccc(N3CCOCC3)c(F)c2)C(=O)O1 | -0.303 (inactive) | -0.362 | -0.619 |  |
| COc1cc2c(N3CCN(C(=O)Nc4ccc(OC(C)C)cc4)CC3)ncnc2cc1OCCCN1CCCCC1 | 1.04 (inactive) | 0.804 | 1.1 |  |
| O=C1CCc2ccc(OCCCCN3CCN(c4cccc(Cl)c4Cl)CC3)cc2N1 | -1.31 (inactive) | -0.72 | -1.21 |  |
| Cc1ccc(C)c(OCCCC(C)(C)C(=O)O)c1 | 1.52 (inactive) | 1.37 | 1.5 |  |
| COc1c2occc2cc2ccc(=O)oc12 | 0.446 (inactive) | 1.07 | 1.02 |  |
| CC(S)C(=O)NCC(=O)O (stereo not given) | -0.465 (inactive) | 0.365 | 0.0416 |  |
| C[C@H](Cc1ccc(O)c(O)c1)[C@@H](C)Cc1ccc(O)c(O)c1 | 1.18 (inactive) | 0.707 | 0.729 |  |
| O=c1oc2cc(O)ccc2s1 | 0.214 (inactive) | 0.00456 | 1.28 |  |
| N=C(N)c1ccc2cc(OC(=O)c3ccc(N=C(N)N)cc3)ccc2c1 | 0.0758 (inactive) | 0.542 | 0.795 |  |
| Nc1ccc(S(N)(=O)=O)cc1 | 0.067 (inactive) | 0.495 | 0.56 |  |
| Clc1ccc(C(Cn2ccnc2)OCc2ccc(Sc3ccccc3)cc2)c(Cl)c1 (stereo not given) | -1.08 (inactive) | -0.535 | -0.326 |  |
| Cc1cccc(-c2[nH]ncc2-c2ccc3ncccc3n2)n1 | -0.435 (inactive) | 0.556 | 0.305 |  |
| CN(C)c1ccc(O)c2c1C[C@H]1C[C@H]3[C@H](N(C)C)C(=O)C(C(N)=O)=C(O)[C@@]3(O)C(=O)C1=C2O | 0.306 (inactive) | 0.206 | 0.369 |  |
| CC(C)c1ccc2c(c1)c(SC(C)(C)C)c(CC(C)(C)C(=O)O)n2Cc1ccc(Cl)cc1 | 1.24 (inactive) | 0.791 | 0.661 |  |
| CC1(C)NC(=O)N(c2ccc([N+](=O)[O-])c(C(F)(F)F)c2)C1=O | 1.11 (inactive) | 0.722 | 0.784 |  |
| Cc1ccc(C(=O)c2cc(O)c(O)c([N+](=O)[O-])c2)cc1 | -0.393 (inactive) | -0.655 | -0.817 |  |

Reference: PubChem BioAssay (NCATS)
